From PubChem
Most compounds without a hit are left out; they make up all but 1.4% or so of the library.
NPR1 activator: GC-A (human) enzyme activation | P16066 | HEK293 GC-A cells, cGMP TR-FRET, EC30 ANP; 0% at EC30 ANP, 100% saturating ANP | activation, % at 10 µM | 370,000 tested, 0.14% active; in the data active = activation above about 40%
NPR2 activator: GC-B (human) receptor activation; AID 1920062; 370,000 tested, 0.11% active; P20594; HEK293-GC-B cells, CNP EC30, cGMP TR-FRET; 0% at EC30 CNP, 100% saturating CNP; activation, % at 10 µM;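 active = activation at 10 µM reaching about 35% in either raw or pattern-adjusted values, limit read from the data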
FAS-TE inh: inhibitors of human fatty acid synthase thioesterase domain | AID 602261 | 360,000 tested, 0.67% active | recombinant FAS-TE, OMFH fluorogenic substrate, fluorescence endpoint | P49327 | inhibition, % at 15 µM;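 active = compounds whose normalised, plate-corrected inhibition of enzyme fluorescence in the single-dose primary screen is 50% or more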
APOBEC3A inh: inhibitors of human APOBEC3A DNA deaminase; recombinant A3A, FAM/TAMRA ssDNA deamination fluorescence; inhibition, % at 20 µM; 330,000 tested, 0.41% active;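 active = at least 40% inhibition at 20 µM here, with at most 30% in a related deaminase screen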
Target sequence (P31941 whole entry, looked up): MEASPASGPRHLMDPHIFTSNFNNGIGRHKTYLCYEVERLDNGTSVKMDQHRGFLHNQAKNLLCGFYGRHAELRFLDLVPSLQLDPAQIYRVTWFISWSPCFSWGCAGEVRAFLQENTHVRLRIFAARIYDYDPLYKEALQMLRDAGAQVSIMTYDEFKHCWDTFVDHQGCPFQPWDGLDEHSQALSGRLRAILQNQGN
A3G deaminase: APOBEC3G (human) deaminase inhibition; 330,000 tested, 0.28% active; inhibition, % at 20 µM; recombinant A3G, ssDNA deamination FAM/TAMRA fluorescence; Q9HC16;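 active = inhibition of at least 40% at 20 µM, with no more than 30% in the related APOBEC3A deaminase screen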
Target sequence (Q9HC16 whole entry, looked up): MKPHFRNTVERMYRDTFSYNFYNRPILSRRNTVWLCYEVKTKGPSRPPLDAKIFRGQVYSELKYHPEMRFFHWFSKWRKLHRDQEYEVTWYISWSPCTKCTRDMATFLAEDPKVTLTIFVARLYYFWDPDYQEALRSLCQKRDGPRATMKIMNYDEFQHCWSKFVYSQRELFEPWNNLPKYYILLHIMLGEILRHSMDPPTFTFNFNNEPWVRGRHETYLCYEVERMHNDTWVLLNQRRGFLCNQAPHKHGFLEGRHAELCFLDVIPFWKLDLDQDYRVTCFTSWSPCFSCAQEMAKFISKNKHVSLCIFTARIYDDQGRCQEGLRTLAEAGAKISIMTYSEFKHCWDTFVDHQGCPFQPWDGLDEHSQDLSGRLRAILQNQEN
A3A conf: confirmation of human APOBEC3A DNA deaminase inhibitors; shares compounds with APOBEC3A inh; inhibition, % at 20 µM; 1,400 tested, 63% active; recombinant A3A, ssDNA deaminase UDG fluorescence assay;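 active = inhibition reaching a set limit, 80% of the first screen's cutoff, at 20 µM in any replicate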
UDG A3A counter: counter-screen for APOBEC3A inhibitors: UDG; shares compounds with APOBEC3A inh; UDG counterscreen, FAM/TAMRA uracil oligo fluorescence; inhibition, % at 20 µM; 1,000 tested, under 10 active; AID 504714; call rule not given here
Each line names hits and unclear results; the compound was inactive in the other large screens (follow-up assays come after a bar, where shown).

CC(C)NC(=O)C(C)N1CCN(S(=O)(=O)c2ccc3ccccc3c2)CC1 (stereo not drawn)	APOBEC3A inh 57 | A3A conf 59 | UDG A3A counter inactive
CCN(C(=O)COc1nc(C)cc(C)c1C#N)c1ccccc1	APOBEC3A inh 59.4 | A3A conf inactive
COc1ccccc1OCC(=O)N/N=C/C=C/c1ccc([N+](=O)[O-])o1	APOBEC3A inh 45 | A3A conf 19 | UDG A3A counter inactive
CC1(C)Oc2ccc3ccc(=O)oc3c2-c2cn[nH]c21	APOBEC3A inh 59 | A3A conf 65 | UDG A3A counter inactive
CCOC(=O)c1[nH]ncc1CN1CCc2ccc(NC(=O)C3CCCO3)cc2C1 (stereo not drawn)	APOBEC3A inh 53.6 | A3A conf inactive | UDG A3A counter inactive
CC(=O)c1c(COC(=O)c2cccnc2)nc2ccccc2[n+]1[O-]	APOBEC3A inh 58 | A3A conf 76 | UDG A3A counter inactive
O=[N+]([O-])c1ccc(C[n+]2cccc3ccccc32)cc1	APOBEC3A inh 43 | A3A conf 53 | UDG A3A counter inactive
COc1ccc2c(c1)O/C(=C\c1ccco1)C2=O	none
O=P(O)(c1ccccc1)c1ccccc1O	none
NCC(O)CN(c1ccccc1)c1ccccc1 (stereo not drawn)	none
O=C(CSc1nc2ccccc2c(=O)n1-c1ccccc1)NCC1CCCO1 (stereo not drawn)	APOBEC3A inh 50 | A3A conf 71 | UDG A3A counter inactive
CCCn1c2c(c(=N)c3c1CCC3)CCCC2	APOBEC3A inh 91.7 | A3A conf 76.7 | UDG A3A counter inactive
O=P(c1ccccc1)(c1ccccc1)c1cc(S(=O)(=O)O)ccc1O	APOBEC3A inh 83.4 | A3A conf 63.4 | UDG A3A counter inactive
C[C@H]1[C@@H](C(=O)N2CCCC2)Cc2nc3ccccc3nc2C[C@@H]1c1ccccc1	none (no result: FAS-TE inh, APOBEC3A inh, A3G deaminase)
CC1CCN(c2ccc([N+](=O)[O-])cc2C(=O)N2CCOCC2)CC1	none
C=CCn1c(C(C)NC(=O)c2ccc(C)cc2)n[nH]c1=S (stereo not drawn)	none
CCn1c(C)[n+](CC(O)COCC2CC=CCC2)c2ccccc21 (stereo not drawn)	APOBEC3A inh 66 | A3A conf 75 | UDG A3A counter inactive
C=CCn1c(CCCNC(=O)CCC)nc2ccccc21	APOBEC3A inh 47 | A3A conf inactive | UDG A3A counter inactive
COc1cccc(/C=C2\CC3(OC(=O)C4CCCC4)CCCN2C3)c1 (stereo not drawn)	none (no result: FAS-TE inh, APOBEC3A inh, A3G deaminase)
COc1cccc(N2[C@@H](CC(=O)O)c3ccc(/C=C/C(=O)O)cc3S2(=O)=O)c1	APOBEC3A inh 94 | A3A conf 79 | UDG A3A counter inactive
O=[N+]([O-])c1ccc(S(=O)(=O)NCC(c2ccco2)N2CCc3ccccc3C2)cc1 (stereo not drawn)	APOBEC3A inh 77 | A3A conf inactive | UDG A3A counter inactive
COc1ccccc1Oc1ccc(S(=O)(=O)N2CCCCC2)cc1NC(=O)CCNC(C)=O	APOBEC3A inh 58 | A3A conf inactive
CCOc1ccc(CN2C(=O)c3ccccc3C2=O)cc1C(=O)Nc1nnc(SCC)s1	none
C[N+](C)(C)CCCN(Cc1ccc2c(c1)OCO2)C(=O)NC1CCCCC1	APOBEC3A inh 56 | A3A conf 72 | UDG A3A counter inactive
Cc1cccc(Cc2c(C)[nH]c(=O)c(C#N)c2C)c1	none
CS(=O)(=O)c1ccc(-c2nnn(CC(N)=O)n2)cc1	APOBEC3A inh 50 | A3A conf inactive
CCN(CC)c1ccc2nc3ccccc3[n+](CC)c2c1	APOBEC3A inh 79 (no result: NPR1 activator, NPR2 activator) | A3A conf 82 | UDG A3A counter inactive
C=CCn1c(NC(=O)c2ccc(C)cc2)c(C#N)sc1=N	APOBEC3A inh 56 | A3A conf 71 | UDG A3A counter inactive
COc1cccc(-c2nnn(CC(C)=O)n2)c1	APOBEC3A inh 53 | A3A conf inactive | UDG A3A counter inactive
CC(=O)Nc1ccc(Nc2nnc(-c3ccc(C)c(S(N)(=O)=O)c3)c3ccccc23)cc1	APOBEC3A inh 61 | A3A conf inactive | UDG A3A counter inactive
O=C(NCCc1ccccc1)OCc1cn(Cc2ccccc2F)nn1	none (no result: FAS-TE inh, APOBEC3A inh, A3G deaminase)
CCOc1ccc(CN2C(=O)c3ccccc3C2=O)cc1C(=O)NC1CC(C)(C)NC(C)(C)C1	APOBEC3A inh 45 | A3A conf 64 | UDG A3A counter inactive
CC(C)C(C(=O)NCc1ccccc1)N1CCN(CCN2CCOCC2)CC1 (stereo not drawn)	none (no result: FAS-TE inh, APOBEC3A inh, A3G deaminase)
COc1ccccc1Nc1nn2c(=O)c3ccc(C(=O)N4CCCC(C)C4)cc3nc2s1 (stereo not drawn)	none
CN(C)S(=O)(=O)c1ccc(C(=O)NCC[N+]2(C)CCCCCC2)o1	APOBEC3A inh 93 | A3A conf 73 | UDG A3A counter inactive
CCOC(=O)Cn1nc(-c2ccc(Cl)cc2)cc1N	none
COc1ccc2c(c1)CCCN2C(=O)C1CCCN(S(=O)(=O)c2ccc(Br)s2)C1 (stereo not drawn)	none (no result: FAS-TE inh, APOBEC3A inh, A3G deaminase)
O=C(NC1=N[C@@]2(C=C3CCCCC3n3c(=O)n(-c4ccccc4)c(=O)n32)[C@H](Cc2ccccc2)N1Cc1ccccc1)c1ccccc1 (stereo partly drawn)	none (no result: FAS-TE inh, APOBEC3A inh, A3G deaminase)
CCOC(=O)Cn1c2c(c(=N)c3c1CCC3)CCCC2	none
CCOC(=O)N1CCN(CCC(=O)c2ccc(OC)cc2)CC1	none
CC(C)(C)C(=O)OCc1nc(-c2ccc(Cl)cc2)cs1	none
CCc1n(CC(O)COC2CCCCC2)c2ccccc2[n+]1C (stereo not drawn)	APOBEC3A inh 67 | A3A conf 71 | UDG A3A counter inactive
CC(=O)Nc1ccc(NC(=O)Cn2nc([N+](=O)[O-])c(Br)c2C)cc1	none
COc1ccc(-c2nnc(SCC(=O)N/N=C\C=C/c3ccco3)n2-c2ccc(C)cc2)cc1	none (no result: FAS-TE inh, APOBEC3A inh, A3G deaminase)
CS(=O)(=O)c1ccc(NC(=O)CCCc2nc3ccccc3c(=O)[nH]2)cc1	none
COc1ccc(OCc2cc(C(=O)N[C@H]3CCCCNC3=O)no2)c(Cl)c1	none
O=C1NC(=O)/C(=C\c2ccc(Br)o2)S1	APOBEC3A inh 55.3 | A3A conf inactive
COC/C=C/C1=CC2=CC(=O)C(C)(OC(=O)c3cnc4ccccc4n3)C(=O)C2=CO1 (stereo not drawn)	APOBEC3A inh 44.2 (no result: NPR1 activator, NPR2 activator, FAS-TE inh) | A3A conf 39.1
O=C(OCc1cc(=O)n2c(n1)sc1ccccc12)c1ccc(O)cc1	none
COc1ccc(N=C2SCC(=O)N2C)cc1	none (no result: APOBEC3A inh, A3G deaminase)
Nn1c(SCC(=O)Nc2cc(C(F)(F)F)ccc2Cl)nnc1-c1n[nH]c2c1CCC2	none (no result: FAS-TE inh, APOBEC3A inh, A3G deaminase)
O=C1OCCC1Sc1nc2ccccc2s1 (stereo not drawn)	none
